# Bioassay records deposited in PubChem by Sanford-Burnham Center for Chemical Genomics.
# CYP2C9 inhib: blockers of cytochrome P450 2C9 activity – biochemical, luminescence, ADME assay, primary screen. P11712. CYP2C9 Supersomes, luciferin-H conversion. inhibition, % at 5 µM. hit rate 20% among 96,000. AID 777, 2007;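 active = blocking of liver enzyme CYP2C9 beyond about 50% at 5 µM, limit read from the data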
# CYP2C19 inh: blockers of cytochrome P450 2C19 activity – biochemical, luminescence, ADME assay, primary screen; P33261; CYP2C19 Supersomes, luciferin-H EGE luminescence, 30 min; inhibition, % at 5 µM; hit rate 21% among 96,000;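 active = CYP2C19 inhibition above a set limit at 5 µM in the primary screen, cut at about 50% in these data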;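 also: plate controls were negative control wells for no effect and 2.5 mM tranylcypromine positive control for full effect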
# Target sequence (P33261 whole entry, looked up): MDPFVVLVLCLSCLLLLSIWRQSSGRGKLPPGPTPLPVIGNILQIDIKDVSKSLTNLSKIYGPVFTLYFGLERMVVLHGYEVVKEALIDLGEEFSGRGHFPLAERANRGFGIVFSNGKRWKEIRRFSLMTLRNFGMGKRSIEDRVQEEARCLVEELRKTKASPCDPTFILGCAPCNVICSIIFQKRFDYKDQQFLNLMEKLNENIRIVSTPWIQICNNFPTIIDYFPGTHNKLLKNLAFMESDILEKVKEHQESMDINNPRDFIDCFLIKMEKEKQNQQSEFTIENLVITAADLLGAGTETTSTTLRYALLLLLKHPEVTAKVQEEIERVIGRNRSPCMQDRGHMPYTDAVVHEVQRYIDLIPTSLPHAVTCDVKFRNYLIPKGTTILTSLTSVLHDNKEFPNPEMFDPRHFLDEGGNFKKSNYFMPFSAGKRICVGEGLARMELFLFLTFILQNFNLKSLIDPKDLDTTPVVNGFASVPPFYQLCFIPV
# CYP2C19 activ: human CYP2C19 activators, primary screen, biochemical, luminescence | Cytochrome P450 2C19 (Homo sapiens), P33261 | recombinant CYP2C19, luciferin-H EGE luminescence; stronger effect = higher value; 0 = fully inhibited enzyme, 1 = untreated enzyme | activation factor at 5 µM | 96,000 tested, under 10 active | AID 1025, 2008;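 active = activation factor of at least 2 at 5 µM in the primary screen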;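 also: 0 = wells with 2.5 mM tranylcypromine and 1 = vehicle-only wells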
# CYP2C9 act: human CYP2C9 activators, primary screen, biochemical, luminescence. recombinant CYP2C9, luciferin-H conversion; stronger effect = higher value; factor 1 = untreated enzyme, 0 = blocked. activation factor at 5 µM. hit rate 1.4% among 96,000. AID 1024, 2008;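 active = activation factor of 2 or more for CYP2C9 at a 5 µM dose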;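 also: 0 = sulfaphenazole-blocked wells and 1 = vehicle-only wells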
# PLAP activator: PLAP enzyme activators, biochemical, luminescence, HTS. purified PLAP enzyme, luminescent substrate read-out; stronger effect = higher value. AID 696, 2007. activation fold at 20 µM. hit rate 1.2% among 96,000; in the data active = activation fold above about 2
# * = called active by the depositor. Sampled rows, rich in hits. Any-hit rate of the full collection: about 31%.
SMILES,CYP2C9 inhib,CYP2C19 inh,CYP2C19 activ,CYP2C9 act,PLAP activator
CCOC(=O)N1CCC(N2C(=O)c3ccccc3C2=O)CC1,44,16,0.8,0.6,0.9
Cc1ccccc1N1CCN(C(=O)CN2C(=O)c3ccccc3C2=O)CC1,12,17,0.8,0.9,1
COc1ccccc1-c1cc(C(=O)NC(C)C)no1,-300,16,0.8,4*,1
COc1cc(C(C#N)N2N=C(c3ccccc3)CC2c2ccccc2)ccc1O (stereo unspecified),58*,33,0.7,0.4,1.1
COc1ccc(NC(=O)OC(C)C)cc1,-4,16,0.8,1,1.1
Cc1ccc(C(=O)C2C(=O)c3ccccc3C2=O)cc1,77*,13,0.9,0.2,1
Cn1c(CCNC(=O)c2cccs2)nnc1SCC(=O)N1CCN(c2ccccc2)CC1,4,11,0.9,1,0.9
O=C(CN(Cc1ccc(Cl)c(Cl)c1)S(=O)(=O)c1ccccc1)N/N=C\c1ccc2c(c1)OCO2,65*,19,0.8,0.4,1.5
CSCCC(NC(=O)c1ccco1)C(=O)OC(C)C(=O)NC(=O)NC1CCCCC1 (stereo unspecified),65*,31,0.7,0.3,1.2
CCOc1cccc(NCc2cc3c(C(C)(C)C)nn(-c4ccccc4)c3[nH]c2=O)c1,75*,23,0.8,0.3,12
COC(=O)CSc1nnc(CNc2ccc(Cl)cc2)n1Cc1ccccc1,92*,97*,0,0.1,1.6
Cc1ccc(N(C(C)C(=O)Nc2ccccc2C(=O)N2CCOCC2)S(C)(=O)=O)cc1C (stereo unspecified),17,20,0.8,0.8,0.9
CCCCCC(=O)Nc1c(-c2ccc(OC)cc2)c(=O)c2ccccc2n1C,50,-15,1.2,0.5,1
Cc1cccc(N2C(N)=NC(N)=NC23CCCCC3)c1,7,0,1,0.9,0.9
COc1cc2nc(COc3ccc(C#N)cc3)n(CC#N)c(=O)c2cc1OC,35,22,0.8,0.7,1.5
N#CC(c1ccccn1)(c1ncc(C(F)(F)F)cc1Cl)N1CCOCC1 (stereo unspecified),17,10,0.9,0.8,1.1
Cc1ccc(Cn2c(=N)n(CC(O)COc3ccccc3)c3ccccc32)cc1 (stereo unspecified),14,53*,0.5,0.9,9.4
COc1cccc(C2CC(c3ccc(Cl)cc3Cl)n3nc(N)nc3N2)c1 (stereo unspecified),17,90*,0.1,0.8,1.5
O=[N+]([O-])c1cccnc1N1CCC(c2cc(-c3cccc(C(F)(F)F)c3)n[nH]2)CC1,98*,67*,0.3,0,1.3
CCOC(=O)c1c(C)nc2sc(C(N)=O)c(N)c2c1-c1ccccc1,24,5,1,0.8,1
OC(c1ccccc1)(c1ccc(F)cc1)C(c1ccccc1)N1CCOCC1 (stereo unspecified),4,69*,0.3,1,1.2
CCOC(=O)c1ccc(NC(=O)NC2CC3CCC(C2)N3Cc2nnnn2C(C)(C)C)cc1 (stereo unspecified),16,-4,1,0.8,1
Cc1cc(=O)[nH]c(SCc2nc3ccccc3n2Cc2ccccc2)n1,44,24,0.8,0.6,1.5
Cc1cc(=O)oc2cc(OC(C)C)ccc12,4,7,0.9,1,0.8
Cc1cc(Cl)c(OCCN2C(=O)NC(C)(C)C2=O)c(Br)c1,14,98*,0,0.9,1
SMILES,CYP2C9 inhib,CYP2C19 inh,CYP2C19 activ,CYP2C9 act,PLAP activator
COc1ccc2cc(C(=O)c3ccccc3)c(=O)oc2c1,-52,92*,0.1,1.5,1
C=CCSC1=Nc2sccc2C2=NC(=O)CN12,-6,35,0.7,1.1,1.5
O=S(=O)(Nc1cccc(C(F)(F)F)c1)c1cnc[nH]1,100*,98*,0,0,0.9
COc1cccc(OC)c1C(=O)N1CCN(Cc2ccccc2C(F)(F)F)CC1,91*,94*,0.1,0.1,1.5
O=C(NCCN1CCN(c2ccccc2)CC1)C1CCCN(S(=O)(=O)c2cnc[nH]2)C1 (stereo unspecified),19,12,0.9,0.8,1.7
COc1ccccc1-c1cc(C(=O)Nc2ccc(F)cc2F)no1,-49,14,0.9,1.5,0.9
